We go through 32 compounds from PubChem BioAssay.

Test [1] has as its target 6-phosphogluconate dehydrogenase, decarboxylating (Homo sapiens) (UniProt P52209). Description: inhibition of human phosphogluconate dehydrogenase – biochemical, recombinant enzyme, NADPH absorbance, primary screen (AID 1159550;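 active = at least 20% inhibition of 6-phosphogluconate dehydrogenase activity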). The following applies: recombinant 6PGD, NADPH absorbance 341 nm; at 10 µM; stronger effect = higher value.
Test [2] is described as follows: EMT-state selective cytotoxicity in co-culture – imaging, PC-3E GFP, TEM4-18 mCherry, primary screen (AID 1345086;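 active = compounds killing one labelled cell type while sparing the other, by normalised counts and ratio limits, not self-fluorescent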;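 for all read-outs here: cells exposed to compound for 72 h before imaging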;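 for red/green cell ratio (normalised): normalised mesenchymal count divided by normalised epithelial count so high means epithelial killing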). To be noted: PC-3E GFP / TEM4-18 mCherry co-culture, imaging cell counts, at 1 µM; for red/green cell ratio (normalised): actives lie on both sides, counts scaled to control wells, 1 = unselective.
Test [3] has as its target Mitogen-activated protein kinase 7 (Homo sapiens) (UniProt Q13164). Description: Gal4-ERK5 driven luciferase induction – cell-based, HTS, primary screen (AID 1508626).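 Note: luciferase driven by Gal4-ERK5 fusion binding five Gal4 sites before minimal TATA.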 The following applies: HeLa Gal4-ERK5 transactivation, 18 h, at 5 µM, stronger effect = higher value.
Where [4] appears, read: measured here: epithelial PC-3E GFP cell survival.
Setting [5] is: measured here: mesenchymal TEM4-18 mCherry cell survival.

Each structure is given as a SMILES string. Calls of active or inactive are those of the source.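 Rule for the calls, unless noted: active = luciferase signal above three times the same-plate solvent-only control wells; inactive = the rest.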

Sequence of 6-phosphogluconate dehydrogenase, decarboxylating (Homo sapiens) (P52209 whole entry, looked up): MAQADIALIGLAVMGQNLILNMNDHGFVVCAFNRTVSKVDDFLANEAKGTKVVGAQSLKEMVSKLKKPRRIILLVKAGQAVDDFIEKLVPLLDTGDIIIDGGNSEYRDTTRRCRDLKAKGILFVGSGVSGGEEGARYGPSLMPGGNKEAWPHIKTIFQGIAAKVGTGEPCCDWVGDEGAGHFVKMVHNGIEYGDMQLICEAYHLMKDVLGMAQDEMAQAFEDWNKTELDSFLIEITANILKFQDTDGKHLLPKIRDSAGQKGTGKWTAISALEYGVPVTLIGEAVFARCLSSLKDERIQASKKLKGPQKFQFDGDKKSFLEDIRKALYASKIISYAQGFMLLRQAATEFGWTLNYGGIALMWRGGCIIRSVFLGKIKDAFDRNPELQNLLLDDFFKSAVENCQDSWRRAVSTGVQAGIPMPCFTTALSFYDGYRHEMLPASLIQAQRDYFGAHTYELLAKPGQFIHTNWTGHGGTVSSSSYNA
Sequence of Mitogen-activated protein kinase 7 (Homo sapiens) (Q13164 whole entry, looked up, the tested form may be a part): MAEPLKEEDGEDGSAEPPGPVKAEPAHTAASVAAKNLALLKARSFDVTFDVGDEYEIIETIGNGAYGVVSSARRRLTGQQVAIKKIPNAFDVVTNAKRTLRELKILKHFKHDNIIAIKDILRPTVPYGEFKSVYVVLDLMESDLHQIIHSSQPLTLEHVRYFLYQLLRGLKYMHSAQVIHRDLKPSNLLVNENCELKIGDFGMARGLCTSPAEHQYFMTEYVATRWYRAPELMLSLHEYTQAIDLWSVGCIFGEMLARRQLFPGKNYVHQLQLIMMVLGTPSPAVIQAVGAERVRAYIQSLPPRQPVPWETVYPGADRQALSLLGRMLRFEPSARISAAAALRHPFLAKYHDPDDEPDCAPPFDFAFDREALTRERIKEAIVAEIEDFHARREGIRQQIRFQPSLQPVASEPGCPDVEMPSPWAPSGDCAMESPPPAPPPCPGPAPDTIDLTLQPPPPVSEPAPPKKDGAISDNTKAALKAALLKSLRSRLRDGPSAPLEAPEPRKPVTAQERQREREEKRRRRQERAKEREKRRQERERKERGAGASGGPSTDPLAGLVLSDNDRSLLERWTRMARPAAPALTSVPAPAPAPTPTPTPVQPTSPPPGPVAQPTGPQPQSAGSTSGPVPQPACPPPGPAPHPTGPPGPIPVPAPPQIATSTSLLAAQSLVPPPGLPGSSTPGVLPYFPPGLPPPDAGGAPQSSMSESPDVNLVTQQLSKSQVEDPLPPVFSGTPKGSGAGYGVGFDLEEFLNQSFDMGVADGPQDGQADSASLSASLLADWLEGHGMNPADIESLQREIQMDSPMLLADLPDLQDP

Take `COc1cc2c(cc1OC)C1(O)C(=O)c3ccc(O)c(C(=O)O)c3OC1CO2` (stereo not given): the inhibition in test [1] was 11.5% (inactive). In test [2], the red/green cell ratio (normalised) was 1 (inactive). Besides, the normalised cell number in test [2] (setting [4]) and in test [2] (setting [5]) was 1.11 in each case. Also, the luciferase signal in test [3] was 16 AU (inactive).
On to `COc1cc(O)c(C(C)=O)c(OC)c1`, for which the inhibition in test [1] was 0.271% (inactive). In test [2], the red/green cell ratio (normalised) was 0.74 (inactive). For the same compound, the values for the normalised cell number in test [2] (setting [4]) and in test [2] (setting [5]) were 1.02 and 0.75, respectively. Also, the luciferase signal in test [3] is 8 AU (inactive).
As to `O=C(O)CCCN1C(=O)c2cccc3cccc(c23)C1=O`, the inhibition in test [1] is -3.59% (inactive). For the same compound, the red/green cell ratio (normalised) in test [2] was 0.82 (inactive). The normalised cell number in test [2] (setting [4]) is 1.29; in test [2] (setting [5]), 1.06. Besides, in test [3], the luciferase signal is 48 AU (inactive).
With `O=C1c2ccccc2C(=O)c2c(O)c(O)cc(O)c21`, the inhibition in test [1] is 17.9% (inactive). Moreover, the red/green cell ratio (normalised) in test [2] was 1.09 (inactive). Also, the results for the normalised cell number in test [2] (setting [4]) and in test [2] (setting [5]) were 0.94 and 1.02, respectively. In test [3], the luciferase signal is 100 AU (inactive).
As to `C=CC(C1=CC(=O)C(OC)=CC1=O)c1ccccc1` (stereo not given), in test [1], the inhibition was -2.35% (inactive). Also, the red/green cell ratio (normalised) in test [2] is 1.14 (inactive). Moreover, the normalised cell number was found to be 0.95 in test [2] (setting [4]) and 1.08 in test [2] (setting [5]). In test [3], the luciferase signal was 60 AU (inactive).
Turning to `O=C(CC(=O)c1ccccc1)c1ccccc1`, the inhibition in test [1] is 21.3% (active). Further, the red/green cell ratio (normalised) in test [2] was 0.84 (inactive). The normalised cell number in test [2] (setting [4]) was determined as 1.16; in test [2] (setting [5]), 0.97. The luciferase signal in test [3] is 80 AU (inactive).
On the same counts, the results for `O=C(O)c1cc2cc(Cl)ccc2[nH]1` are -0.282% (inactive), 1 (inactive), 1.21, 1.21 and 52 AU (inactive).
On to `S=c1[nH]c2ccccc2s1`, for which the inhibition in test [1] was -1.67% (inactive). In addition, the red/green cell ratio (normalised) in test [2] is 0.97 (inactive). In addition, the normalised cell number was determined as 1.13 in test [2] (setting [4]) and 1.09 in test [2] (setting [5]). Also, the luciferase signal in test [3] is 48 AU (inactive).
For the compound `CCC(C(N)=O)c1ccccc1` (stereo not given), the inhibition in test [1] was -20.8% (inactive). Also, in test [2], the red/green cell ratio (normalised) was 0.96 (inactive). The normalised cell number is 1.17 in test [2] (setting [4]) and 1.12 in test [2] (setting [5]). The luciferase signal in test [3] was 68 AU (inactive).
For `CC(C)c1ccc2c(c1)CCC1[C@](C)(CN)CCC[C@]21C` (stereo not given in full), the inhibition in test [1] is 0.884% (inactive). The red/green cell ratio (normalised) in test [2] was 0.87 (inactive). Further, the normalised cell number in test [2] (setting [4]) turned out to be 0.95; in test [2] (setting [5]), 0.83. Also, in test [3], the luciferase signal is 48 AU (inactive).
In the same order, the values of `O=c1c(-c2ccccc2)coc2cc(O)cc(O)c12` are -1.41% (inactive), 0.93 (inactive), 1.2, 1.12 and 40 AU (inactive).
For `OC[C@H]1O[C@@H](n2cnc3c(NCc4ccco4)ncnc32)[C@H](O)[C@@H]1O`, the inhibition in test [1] is 3.79% (inactive). Also, in test [2], the red/green cell ratio (normalised) was 1.48 (inactive). Moreover, the figures for the normalised cell number in test [2] (setting [4]) and in test [2] (setting [5]) were 0.37 and 0.55, respectively. The luciferase signal in test [3] was 40 AU (inactive).
On to `CCc1ccc2c(O)c3c(cc2c1C(=O)OC)C(=O)c1c(O)ccc(O)c1C3=O`, for which the inhibition in test [1] was -5.67% (inactive). Also, the red/green cell ratio (normalised) in test [2] is 0.83 (inactive). Also, the normalised cell number came to 1.11 in test [2] (setting [4]) and 0.92 in test [2] (setting [5]). The luciferase signal in test [3] was 44 AU (inactive).
On to `CC12CCCC(O)(C1)C1CC(C)(C)C1CC2` (stereo not given), for which, in test [1], the inhibition is -1.62% (inactive). Moreover, in test [2], the red/green cell ratio (normalised) is 0.85 (inactive). Also, the figures for the normalised cell number in test [2] (setting [4]) and in test [2] (setting [5]) were 1.27 and 1.07, respectively. For the same compound, the luciferase signal in test [3] is 128 AU (inactive).
On the same counts, the results for `COc1ccc2c(c1)OCC(Cc1ccc(OC)c(OC)c1)C2=O` (stereo not given) are 8.36% (inactive), 0.98 (inactive), 0.85, 0.84 and 56 AU (inactive).
As for `CC(=O)O[C@@H]1CC[C@@]2(C)C(C[C@@H](OC(C)=O)[C@@]3(C)C4=CC(=O)O[C@@H](c5ccoc5)[C@]4(C)CCC23)C1(C)C` (stereo not given in full), in test [1], the inhibition is -14.7% (inactive). The red/green cell ratio (normalised) in test [2] was 0.98 (inactive). For the same compound, the normalised cell number stood at 1.08 in test [2] (setting [4]) and 1.06 in test [2] (setting [5]). Moreover, the luciferase signal in test [3] is 56 AU (inactive).
In the same order, the values of `O=C(O)C1=C[C@@H](O)[C@@H](O)[C@H](O)C1` are 9.48% (inactive), 1.05 (inactive), 0.91, 0.95 and 88 AU (inactive).
For the compound `COC(=O)c1c(C)cc(OC(=O)c2c(C)cc(O)c(C=O)c2O)c(C)c1O`, in test [1], the inhibition was 1.13% (inactive). Moreover, the red/green cell ratio (normalised) in test [2] is 0.78 (inactive). In addition, the normalised cell number was found to be 1.24 in test [2] (setting [4]) and 0.97 in test [2] (setting [5]). Besides, the luciferase signal in test [3] was 12 AU (inactive).
On the same counts, the results for `CCCCCC(=O)Cc1cc(O)cc(O)c1C(=O)Oc1cc(CC(=O)CCCCC)c(C(=O)O)c(OC)c1` are 6.8% (inactive), 1.08 (inactive), 0.95, 1.03 and 160 AU (inactive).
On the same counts, the results for `CC1=CC2C(CC1=O)C(C)=CCC2C(C)C` (stereo not given) are 2.64% (inactive), 1.21 (inactive), 1.06, 1.28 and 24 AU (inactive).
In the same order, the values of `COc1ccc2c(c1)OC[C@@H](Cc1ccc(OC)c(OC)c1)[C@H]2O` are 15.8% (inactive), 1.09 (inactive), 0.98, 1.07 and 76 AU (inactive).
With `COc1ccc2c(c1)O[C@@H]1COc3cc(OC)c(OC)cc3[C@@H]1C2=O`, the inhibition in test [1] was -2.95% (inactive). For the same compound, the red/green cell ratio (normalised) in test [2] is 0.88 (inactive). Also, the normalised cell number is 0.9 in test [2] (setting [4]) and 0.79 in test [2] (setting [5]). The luciferase signal in test [3] is 68 AU (inactive).
With `COc1cc(O)ccc1C(C)=O`, the inhibition in test [1] is 12.4% (inactive). Moreover, the red/green cell ratio (normalised) in test [2] was 0.96 (inactive). In addition, the figures for the normalised cell number in test [2] (setting [4]) and in test [2] (setting [5]) were 0.95 and 0.91, respectively. The luciferase signal in test [3] was 124 AU (inactive).
On the same counts, the results for `COc1ccc2c(c1)OC[C@@H](Cc1ccc(OC)c(OC)c1)[C@@H]2O` are 11.8% (inactive), 0.93 (inactive), 0.92, 0.85 and 68 AU (inactive).
`Nc1ccccc1C(=O)CC(N)C(=O)O` (stereo not given): the inhibition in test [1] is -2.44% (inactive). For the same compound, in test [2], the red/green cell ratio (normalised) is 1.23 (inactive). For the same compound, the normalised cell number in test [2] (setting [4]) stood at 0.56; in test [2] (setting [5]), 0.69. Moreover, the luciferase signal in test [3] was 68 AU (inactive).
In the same order, the values of `Cc1cc(=O)oc2c(O)c(O)ccc12` are -1.28% (inactive), 1.02 (inactive), 0.87, 0.89 and 44 AU (inactive).
In the same order, the values of `CC1=C(/C=C/C(C)=C/C=C/C(C)=C/C=C/C=C(C)/C=C/C=C(C)/C=C/C(=O)[C@]2(C)C[C@@H](O)CC2(C)C)C(C)(C)C[C@H](O)C1` are 1.92% (inactive), 1.16 (inactive), 0.85, 0.98 and 20 AU (inactive).
On the same counts, the results for `C#CCCCCCCCCCCCC(O)CC(O)COC(C)=O` (stereo not given) are 8.03% (inactive), 0.83 (inactive), 1.1, 0.91 and 60 AU (inactive).
On to `COC(=O)c1c(C)cc(O)cc1O`, for which, in test [1], the inhibition is 7.84% (inactive). Further, in test [2], the red/green cell ratio (normalised) was 1.06 (inactive). Also, the normalised cell number in test [2] (setting [4]) amounted to 0.91; in test [2] (setting [5]) it was 0.97. Moreover, the luciferase signal in test [3] is 36 AU (inactive).
Consider `O=C(Nc1ccccc1)Nc1ccccc1`, for which the inhibition in test [1] was 0.726% (inactive). Moreover, the red/green cell ratio (normalised) in test [2] is 0.79 (inactive). In addition, the normalised cell number stood at 1.16 in test [2] (setting [4]) and 0.91 in test [2] (setting [5]). For the same compound, in test [3], the luciferase signal was 108 AU (inactive).
On the same counts, the results for `CC(C)[C@@H]1CC[C@@H](C)CC1=O` are 15.9% (inactive), 0.93 (inactive), 1.16, 1.08 and 52 AU (inactive).
As for `COc1c(-c2coc3cc4c(cc3c2=O)CC(OC(C)=O)C(C)(C)O4)ccc2c1C=CC(C)(C)O2` (stereo not given), in test [1], the inhibition was 13.9% (inactive). Also, in test [2], the red/green cell ratio (normalised) is 0.78 (inactive). For the same compound, the values for the normalised cell number in test [2] (setting [4]) and in test [2] (setting [5]) were 1.02 and 0.8, respectively. Moreover, the luciferase signal in test [3] is 56 AU (inactive).
